Assay results taken from PubChem BioAssay (EPA / NIEHS).
Results filed as inconclusive are left out. Active and inactive are the calls of the source. How the source made its calls: active means hit-call score of the fitted dose curve at least 0.9, where 1 is the maximum; inconclusive means response in the unintended direction; inactive means score below 0.9.

The compounds below were run against human Vitamin D Receptor (VDR), VDR (gene 7421) (UniProt P11473) (assay: ATG_VDR_TRANS: Attagene TRANS-FACTORIAL HepG2 Assay for human Vitamin D Receptor (VDR) (AID 2283022)).
Outline: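 Multiplexed TRANS reporter in HepG2; 24 h treatment; reporter mRNA by RT-PCR plus capillary electrophoresis; upregulation scored relative to DMSO.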

Chain of human Vitamin D Receptor (VDR), VDR (gene 7421) (P11473 whole entry, looked up): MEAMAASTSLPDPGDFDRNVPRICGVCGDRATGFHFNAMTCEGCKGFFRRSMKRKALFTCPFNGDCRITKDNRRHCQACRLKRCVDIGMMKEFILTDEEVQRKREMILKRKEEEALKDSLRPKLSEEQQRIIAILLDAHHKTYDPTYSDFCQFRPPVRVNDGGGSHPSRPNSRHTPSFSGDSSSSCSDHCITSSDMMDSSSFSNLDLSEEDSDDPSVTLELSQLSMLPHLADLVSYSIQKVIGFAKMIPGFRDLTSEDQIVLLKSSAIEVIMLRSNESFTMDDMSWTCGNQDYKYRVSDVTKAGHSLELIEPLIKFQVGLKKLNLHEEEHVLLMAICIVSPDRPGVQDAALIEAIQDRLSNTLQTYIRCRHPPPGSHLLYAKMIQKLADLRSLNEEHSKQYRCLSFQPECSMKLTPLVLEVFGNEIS

outcome, inactive:
C#CC(C)(O)CC(C)C (centres undefined)
Cc1c(C2(c3cc(Br)c(O)c(Br)c3C)OS(=O)(=O)c3ccccc32)cc(Br)c(O)c1Br
COC(=O)Nc1ccc(Cl)c(Cl)c1
CCCCCCCC(=O)OCCCCCC
CCCCC1CCC(O)CC1 (centres undefined)
CCCCC1(COC(=O)CCC(=O)O)C(=O)N(c2ccccc2)N(c2ccccc2)C1=O
O=C1NC2NC(=O)NC2N1 (centres undefined)
Cc1c(Cl)cccc1[N+](=O)[O-]
CCCCC(CC)COC(C)=O (centres undefined)
CCOC(=O)CC(C)O (centres undefined)
OCC#CCO
Cc1ccc(N)c(S(=O)(=O)O)c1
COc1ccc(CCC(C)=O)cc1
CCCCCCCCN1CCCC1=O
Cc1ccc(C)o1
C=C(CC(=O)O)C(=O)O
Cc1cccc(Nc2ccccc2)c1
CCCC(=O)C(CC)Sc1ccoc1C (centres undefined)
CCC(Cl)C(Cl)C(Cl)CC(Cl)C(Cl)C(C)Cl (centres undefined)
CS(C)=O
C[C@H]1O[C@@H](O[C@H]2[C@@H](O)C[C@H](O[C@H]3[C@@H](O)C[C@H](O[C@H]4CC[C@@]5(C)[C@H](CC[C@@H]6[C@@H]5C[C@@H](O)[C@]5(C)[C@@H](C7=CC(=O)OC7)CC[C@]65O)C4)O[C@@H]3C)O[C@@H]2C)C[C@H](O)[C@@H]1O
CCCCCCC(C)Nc1ccc(Nc2ccccc2)cc1 (centres undefined)
CCOC(=O)[C@@H](C)Oc1ccc(Oc2nc3ccc(Cl)cc3o2)cc1
C=C1C[C@]23C[C@@]1(O)CC[C@H]2[C@@]12C=C[C@H](O)[C@@](C)(C(=O)O1)[C@H]2[C@@H]3C(=O)O
COCCOCCOCCO
C[C@H]1C[C@@H](O)CC(C)(C)C1
CCCCCCCCCCCC(=O)OCC(O)CO (centres undefined)
CCCCCCCCCCCCCCN(CCO)CCO
CCN(CCC#N)c1ccc(N=Nc2ccc([N+](=O)[O-])cc2)cc1
CCC(C)S (centres undefined)
CCCCCCCCCCCC(=O)OC[C@@H](O)[C@H]1OC[C@H](O)[C@H]1O
[Cl][Au]([Cl])[Cl]
CCCCCc1ccco1
ON=C1CCCCC1
CCOC(=O)CN
CCCSc1ccc2nc(NC(=O)OC)[nH]c2c1
Nc1c(Cl)cc(Cl)cc1[N+](=O)[O-]
CCOC(=O)C1OC1c1ccccc1 (centres undefined)
CCOC(=O)c1ccc(N)cc1
